For 27 molecules, outcome results are on record in PubChem BioAssay (NCATS).

Inconclusive results are not listed. Activity calls are given as the source filed them. Calls come from the whole dose curve; as a rule, active = well fitted curve in the direction sought with a large enough effect; inconclusive = small, poorly fitted or top-dose-only effect, or another doubt; inactive = no such curve, though single readings can be large or run the other way.

Chain of Metallo-beta-lactamase type 2 (Klebsiella pneumoniae) (C7C422 whole entry, looked up): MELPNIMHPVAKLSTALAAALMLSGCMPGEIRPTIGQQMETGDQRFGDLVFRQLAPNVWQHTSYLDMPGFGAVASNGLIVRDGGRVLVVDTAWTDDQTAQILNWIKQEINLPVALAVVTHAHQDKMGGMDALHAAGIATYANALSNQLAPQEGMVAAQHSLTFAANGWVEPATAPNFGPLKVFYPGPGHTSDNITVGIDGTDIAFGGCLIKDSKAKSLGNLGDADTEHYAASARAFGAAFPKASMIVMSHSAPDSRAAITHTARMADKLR

The experiment concerns the target Metallo-beta-lactamase type 2 (Klebsiella pneumoniae) (UniProt C7C422). Description: qHTS to identify inhibitors of the New Delhi Metallo-beta-lactamase (NDM): assay validation screen against the NCATS LOPAC Collection (AID 1794843).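 Note: nitrocefin turnover by NDM-1 measured as 485 nm absorbance at plateau.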 The settings on record: NDM-1 enzyme, nitrocefin hydrolysis, absorbance 485 nm; series mostly up to 38.4 µM. The method in brief:
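Enzyme 2 nM final, 50 mM HEPES pH 7.0, 1 uM ZnSO4, 0.01% Tween20; cpds in DMSO, preincub w/ enzyme; + nitrocefin (50 uM stock); A485 at plateau; no-enzyme column as blank.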
As for `CC(C)NC[C@H](O)c1ccc(O)c(O)c1`, the call was inactive.

As to `CCN(CC)CCNC(=O)c1c(C)[nH]c(/C=C2\C(=O)Nc3ccc(F)cc32)c1C`, the molecule was classed as inactive.

In the case of `CCN(CC)CCOC(=O)C1(C2CCCCC2)CCCCC1`, the molecule was called inactive.

Turning to `COCCOC(=O)C1=C(C)NC(C)=C(C(=O)OC/C=C/c2ccccc2)C1c1cccc([N+](=O)[O-])c1` (configuration not stated), the call was inactive.

With `CCCCc1ncc(/C=C(\Cc2cccs2)C(=O)O)n1Cc1ccc(C(=O)O)cc1`, the molecule was classed as inactive.

In the case of `CC1=C(CC(=O)O)c2cc(F)ccc2/C1=C\c1ccc(S(C)=O)cc1` (configuration not stated), the molecule was called inactive.

For `CC(C)(C(=O)O)c1ccc(C(O)CCCN2CCC(C(O)(c3ccccc3)c3ccccc3)CC2)cc1` (configuration not stated), the outcome was inactive.

Consider `CC(C(O)c1ccc(O)cc1)N1CCC(Cc2ccccc2)CC1` (configuration not stated), for which the molecule was called inactive.

In the case of `CN1CCN(C2Cc3ccccc3Sc3ccc(Cl)cc32)CC1` (configuration not stated), the call was inactive.

With `CCN(CC)CCCC(C)Nc1c2ccc(Cl)cc2nc2ccc(OC)cc12` (configuration not stated), the outcome was inactive.

Take `CN(C)CCCN1c2ccccc2Sc2ccc(Cl)cc21`: the molecule was classed as inactive.

With `CN1CCC[C@@H]1Cc1c[nH]c2ccc(CCS(=O)(=O)c3ccccc3)cc12`, the molecule was classed as inactive.

Turning to `O=C1NC(=O)[C@@]2(CCOc3ccc(F)cc32)N1`, the molecule was classed as inactive.

On to `CNC(=O)Oc1ccc2c(c1)[C@]1(C)CCN(C)[C@@H]1N2C`, for which the molecule was classed as inactive.

With `CC(C)c1c(C(=O)Nc2ccccc2)c(-c2ccccc2)c(-c2ccc(F)cc2)n1CC[C@@H](O)C[C@@H](O)CC(=O)O`, the result was inactive.

For `C[C@]12CC[C@@H]3c4ccc(O)cc4CC[C@H]3[C@@H]1CCC2=O`, the molecule was called inactive.

As for `C[C@]12C[C@H](O)[C@H]3[C@@H](CCC4=CC(=O)CC[C@@]43C)[C@@H]1CC[C@@H]2C(=O)CO`, the result was inactive.

Consider `CCN(CC)CCNC(=O)c1cc(Cl)c(N)cc1OC`, for which the outcome was inactive.

As to `CN(C)CCC=C1c2ccccc2CCc2ccccc21`, the outcome was inactive.

For the molecule `CNCCCC1c2ccccc2C=Cc2ccccc21`, the molecule was classed as inactive.

`CSc1ccc2c(c1)N(CCC1CCCCN1C)c1ccccc1S2` (configuration not stated): the outcome was inactive.

Consider `C[C@H](NC(CCc1ccccc1)C(=O)O)C(=O)N1CCC[C@H]1C(=O)O` (some centres not stated), for which the molecule was classed as inactive.

Take `O=C1N=C(O)CN1/N=C/c1ccc(-c2ccc([N+](=O)[O-])cc2)o1`: the call was inactive.

Turning to `CC1=C(/C=C/C(C)=C/C=C/C(C)=C/C(=O)O)C(C)(C)CCC1`, the molecule was classed as inactive.

Turning to `Cc1cc(N)c2ccccc2[n+]1CCCCCCCCCC[n+]1c(C)cc(N)c2ccccc21`, the molecule was classed as inactive.

As for `COc1ccc(Cl)cc1C(=O)NCCc1ccc(S(=O)(=O)NC(=O)NC2CCCCC2)cc1`, the outcome was inactive.

Turning to `NC(=O)c1ncn([C@@H]2O[C@H](CO)[C@@H](O)[C@H]2O)n1`, the result was inactive.
